High-throughput results from PubChem BioAssay.
aSyn UTR act = Activators via SNCA 5'UTR binding, MLPCN. alpha-synuclein 5'UTR reporter, activators screen. actives 7.1% (n = 300,000). AID 1814. activity score, % (tested at 7.5 µM), hits read low; in the data active = activity score below about -60%
Hits are given with their value; – = inactive. These entries were drawn from the full list.

SMILES | aSyn UTR act
CCCOc1ccc(C2=NNC(=O)CC2)cc1 | –
S=C(NCCc1cccc(Cl)c1)NC1CCCCC1 | -118.5
Cc1ccc(C(=O)C(C)OC(=O)c2ccccc2[N+](=O)[O-])cc1 (stereo not drawn) | -158
COC(=O)c1ccccc1NC(=O)c1ccc(-c2ccccc2F)o1 | -129
O=C(Nc1ccc(OCC(F)(F)C(F)F)c(C(F)(F)F)c1)c1ccccc1 | -100.7
O=C(c1cc2ccccc2oc1=O)N(c1ccc(Cl)cc1)C1C=CS(=O)(=O)C1 (stereo not drawn) | -154.6
CCC(C)N1CC(O)=C(c2nc3ccccc3[nH]2)C1=N (stereo not drawn) | -80
O=C(Nc1ccc(F)cc1)NC1CCCCCCC1 | -96.3
O=C(Nc1cccnc1Cl)c1cc2ccccc2o1 | -166.1
Cc1cc([N+](=O)[O-])ccc1NC(=O)c1cccc(NC(=O)C(C)C)c1 | -98.8
Cc1nc(C(F)(F)F)ccc1C(=O)Nc1ccc2ccccc2n1 | -94.3
CN(C(=O)c1cc2c(=O)n3ccccc3nc2n1C)C1CCCCC1 | -90
CN(C)c1ccc(/C=C/C(=O)c2ccccc2O)cc1 | -197
CC(=O)Nc1nc(C)c(-c2csc(Nc3cccc([N+](=O)[O-])c3)n2)s1 | –
Cn1c(COc2ccccc2Br)nc2ccccc21 | -145
Cc1ccc(C)c(NC(=S)N=Nc2c(O)n(C)c3ccc(S(=O)(=O)N4CCOCC4)cc23)c1 | –
CC(C)Cn1c(=O)c(C(=O)Nc2ccncc2)c(O)c2ccccc21 | –
COc1ccccc1NC(=O)c1ccc2[nH]c(C)c(C)c2c1 | -145.3
O=C(Nc1cccc(O)c1)c1ccc([N+](=O)[O-])cc1Cl | -86
N=C1SCC(=O)N1c1nc(-c2ccccc2)cs1 | -159.5
c1ccc(-c2ccc(-c3csnn3)cc2)cc1 | -130.9
Cc1ccc(C(=O)OCC(=O)N2CCc3ccccc32)cc1 | -70
O=S(=O)(NCC1(N2CCOCC2)CCCCC1)c1ccccc1Cl | -91
CCCOc1ccc(CSc2nc3ccccc3[nH]2)cc1 | -127
O=C(CSc1nnc2ccccn12)Nc1cccc(-c2nc3ccccc3s2)c1 | -134.4
SMILES | aSyn UTR act
CC(=O)c1c(C)nc(Nc2nc3ccccc3s2)nc1C | -82.8
O=C(O)c1cccc(NC(=S)N/N=C/c2cccc(O)c2)c1 | –
Cc1csc(NC(=O)Cc2ccccc2Cl)n1 | -98.6
Cc1ccc(C(=O)N/C(=C\c2ccccc2)C(=O)OCc2ccccc2)cc1 | -122.3
Cc1ccc2oc(=O)n(CCCOc3ccccc3)c2c1 | -68.5
COc1ccc(NC(=O)CSc2nnc(-c3cccc(O)c3)o2)cc1 | -109.8
CC(Oc1ccc2c(c1)c1ccnc3c4ccccc4c(=O)n2c13)C(=O)NCCN1CCOCC1 (stereo not drawn) | -76
O=C(Cc1ccccc1F)Nc1nc(-c2cccs2)cs1 | -78
Cc1cc(C(=O)N/N=C/c2cc(N=Nc3ccccc3)ccc2O)n[nH]1 | –
CNc1ncc(C(=O)c2ccc(F)cc2)s1 | -111.6
O=S(=O)(c1ccc(Cl)s1)N1CCCc2cccc(O)c21 | -125
COc1cc(/C=C2/C(=N)N3C(c4ccccc4)=CSC3=NC2=O)ccc1OCC(=O)O | -68
CCOc1c2ccc(C(=O)NCCc3cccs3)cc2nn1CC | -130
CN(C(=O)COC(=O)c1c2c(nc3ccccc13)/C(=C/c1cccc([N+](=O)[O-])c1)CCC2)C1CCS(=O)(=O)C1 (stereo not drawn) | –
Cc1noc(C)c1-c1nnc(-c2ccc(OC(F)(F)F)cc2)o1 | -68.9
O=C(O)c1cccc(NC2=C(Cl)C(=O)c3ccccc3C2=O)c1 | -191
N#Cc1c(C(F)(F)F)cc(-c2ccc(Cl)c(Cl)c2)nc1SCCN1CCOCC1 | -64.4
CC(C)Sc1nc(N)nc(-c2cccs2)c1C#N | -145.6
COc1ccc(NC(=O)/C=C/c2cccc(Br)c2)cn1 | -190
S=C(Nc1ccccn1)Nc1ccccc1Cl | -83
Cc1cc(NC(=O)c2ccc(-c3ccccc3F)o2)no1 | -125
O=C(CSc1nnc(-c2ccccn2)o1)Nc1ccccc1C(F)(F)F | -104
Cc1cc(NC(=O)CC#N)n(-c2nc3ccccc3[nH]2)n1 | -70.8
N/C(=N\C(=S)Nc1ccccc1)c1ccccc1 | -170
CC(C)(C)c1nnc2sc(SCC(=O)c3ccc4c(c3)OCCO4)nn2c1=O | -156.4
SMILES | aSyn UTR act
COc1cccc(C(=O)Nc2ccc(C(=O)c3ccccc3)cc2)c1 | -94
C=C1c2ccccc2NC(=S)N1Cc1ccc2c(c1)OCO2 | -99
N/C(=N\OC(=O)CSc1ccccc1)c1ccncc1 | -91
C=CCn1c(SCc2ccc(C#N)cc2)nnc1-c1cccc(OC)c1 | –
Cc1ccccc1C(=O)Oc1ccc2ccc(O)cc2c1 | -162
CCOC(=O)Cc1csc(NC(=O)/C=C/c2ccccc2Cl)n1 | -136
COc1ccc(NC2CC(=O)N(C(C)C)C2=O)cc1 (stereo not drawn) | -150
COC(=O)c1ccc(Cn2nc(C)cc2C)cc1 | -70.9
CC(=O)Nc1cc[n+](C(C)C(=O)c2ccc(Cl)cc2)cc1 (stereo not drawn) | –
COc1cc(/C=N/NC(=O)CN2CCCCC2)ccc1OCc1ccccc1 | -136.6
O=C(NC1CCCC1)c1cc(-c2ccc(Cl)c(Cl)c2)on1 | -150.8
CC(C)CCNC(=O)C(=O)Nc1ccc2c(c1)N(S(=O)(=O)c1cccs1)CCC2 | -73.4
CCCCN1C(=O)/C(=C/C=C2\SCCN2C)SC1=S | -121
CCn1cnc2cc(NC(=O)c3ccc(C)cc3)ccc21 | -105.5
O=C(Nc1nc2ccsc2c(=O)s1)C1CCC1 | -96
Cc1ccc(SCCN2CCC(C)CCC2=O)cc1 (stereo not drawn) | -153
CC(=O)c1ccc(OCc2cc(C(=O)N3CC4C[C@@H]5CC3C[C@H](C4)C5)no2)cc1 | -134.3
COc1ccc(OC)c(-c2cc(C(=O)Nc3c(C)nn(Cc4ccccc4)c3C)no2)c1 | –
Cc1cccnc1N(C(=O)Nc1cccc(Cl)c1)C1=NCC(C)(C)S1 | -65.6
Cc1cc(-c2ccccc2)nc(N/N=C/c2ccco2)n1 | -125.8
Cc1cc(C)nc(SCC(=O)OCC(=O)Nc2nc3ccccc3s2)n1 | -70
CN1CCN(/N=C/c2ccc(Cl)c(Cl)c2)CC1 | -145
CCOc1ccc2c(c1)OC(c1ccc(OC)cc1)(C(F)(F)F)NC2=O (stereo not drawn) | –
N#C/C(=C\c1ccc(OC(=O)c2ccc(Cl)s2)cc1)c1nc2ccccc2[nH]1 | -287.4
Cc1nn(-c2ccccc2)c(C)c1/C=N/NC(=O)c1cccs1 | -68
SMILES | aSyn UTR act
CC(=O)N(/N=C1/C(=O)Nc2ccccc21)c1ccccc1 | -114.2
c1ccc(C2=Nc3ccccc3SC2c2nc3ccccc3[nH]2)cc1 (stereo not drawn) | -249.8
O=C(Nc1ccn(Cc2ccccc2)n1)c1ccc2c(c1)OCO2 | -170.6
CCCCCC(C)NC(=S)NC(=O)c1cc(S(=O)(=O)N2CCOCC2)ccc1C (stereo not drawn) | –
O=C(Nc1cc(-c2nc3ncccc3o2)ccc1Cl)c1ccc([N+](=O)[O-])o1 | -200
O=C(NCc1ccccc1)c1c(Cl)nc(Cl)c(Cl)c1Cl | –
